Source: PubChem (National Center for Advancing Translational Sciences (NCATS))
Pf growth 48h: inhibits P. falciparum growth in the first generation, 48 h; Potency, µM (highest dose often 28.7 µM), actives largely listed as inhibitors; P. falciparum luciferase growth in erythrocytes, 48 h; 310,000 tested, 5.9% active
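Luminescence readout; reporter = integrated firefly luciferase in P. falciparum. RBC culture at 2% hematocrit, 0.1% parasitemia final, 37 C/5% CO2; decreased signal taken as growth inhibition.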
CHX counter: counter-screen for Shiga toxin inhibitors: cycloheximide protein synthesis inhibition; AID 2314; 300,000 tested, 12% active; max response, %; cell reporter, cycloheximide protein synthesis inhibition counterscreen; in the data active = max response mostly above about 13%, no sharp cut-off; inactive = mostly below about 14%; also: read at 38.3 µM for the half of the compounds with a filed dose
Pf growth 96h: P. falciparum growth inhibition at 96 hours; 320,000 tested, 6.9% active; Potency, µM (series often up to 28.7 µM), most hits filed as inhibitors; P. falciparum luciferase reporter growth, 96 h; AID 504834
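Luminescence readout: decreased luciferase signal marks inhibited growth of reporter-expressing P. falciparum in infected red cells (2% hematocrit, 0.05% parasitemia final), exposed to compound two generations (96 h, 37 C, 5% CO2).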
Shiga toxin inh: Shiga toxin inhibition; Vero cells, Shiga toxin protein synthesis inhibition reporter; inhibition, % at 38.7 µM; 290,000 tested, 9.2% active; AID 2315; in the data active = inhibition mostly above about 28%, no sharp cut-off; inactive = mostly below about 43%
SARS PLP yeast: inhibitors of SARS-CoV papain-like protease in yeast | Potency, µM (highest dose often 32.9 µM), actives largely listed as activators | 330,000 tested, 0.19% active | S. cerevisiae expressing SARS-CoV PLpro, growth rescue; calls by dose curve; also: nearly all actives have a fitted effect of over 55% in size
NS1 inh: inhibitors of influenza NS1 protein function; Potency, µM (highest dose often 46.1 µM); 270,000 tested, 0.4% active; AID 2326; calls by dose curve; also: actives are rising curves; nearly all actives have a fitted effect of over 50% in size
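A cell-based growth assay was used: compounds that relieve NS1-induced slow growth of budding yeast raise OD600. Assay medium was yeast nitrogen base with ammonium sulphate and -URA supplement, pH 6.0, with 2% galactose.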
A number is an active result. Sampled rows, rich in hits. Any-hit rate of the full collection: about 21%. Unless noted, calls follow the shape of the dose curve; as a rule, active = well fitted inhibition curve with a large enough effect; inconclusive = small, poorly fitted or top-dose-only effect, or another doubt; inactive = no such curve, though single readings can be large or run the other way.

`CCc1ccc(S(=O)(=O)N2c3ccc(C)cc3C3CN(C)CCC32)cc1` (stereo not drawn) gave Pf growth 48h 10.4µM, Pf growth 96h inconclusive and SARS PLP yeast inactive.
`NC(=O)N/N=C/c1ccccc1OC(=O)c1cc2ccccc2oc1=O` gave Pf growth 48h inactive, CHX counter 26.0, Pf growth 96h inactive, Shiga toxin inh 77.3, SARS PLP yeast inactive and NS1 inh inactive.
Screening Cc1ccc(NC(=O)C2CCCO2)cc1[N+](=O)[O-] (stereo not drawn) returned Pf growth 48h inactive, CHX counter 27.6, Pf growth 96h 2.62µM, Shiga toxin inh inactive, SARS PLP yeast inactive and NS1 inh inactive.
Screening O=c1c2ccccc2nnn1CSc1ccccc1F returned Pf growth 48h inactive, CHX counter 63.1, Pf growth 96h inactive, Shiga toxin inh 55.3, SARS PLP yeast inactive and NS1 inh inactive.
For CCCCN(C(=O)COC(=O)c1ccc(C=O)cc1)c1c(N)n(CCC)c(=O)[nH]c1=O the results were Pf growth 48h inconclusive, Pf growth 96h inconclusive and SARS PLP yeast inactive.
Screening CCNC(=O)C(=O)NCc1ccncc1 returned Pf growth 48h inactive, CHX counter inactive, Pf growth 96h inactive, Shiga toxin inh inactive, SARS PLP yeast inactive and NS1 inh inactive.
For Brc1cccc(-c2nnc(SCc3ccon3)n2-c2ccccc2)c1 the results were CHX counter inactive, Pf growth 96h inconclusive, Shiga toxin inh inactive, SARS PLP yeast inactive and NS1 inh inactive.
Screening CC(=O)O[C@H]1C(=O)[C@@]2(C)[C@H]([C@H](OC(=O)c3ccccc3)[C@]3(O)C[C@H](OC(=O)[C@H](O)C(NC(=O)c4ccccc4)c4ccccc4)C(C)=C1C3(C)C)[C@]1(OC(C)=O)CO[C@@H]1C[C@@H]2O (stereo partly drawn) returned Pf growth 48h 0.1µM, CHX counter inactive, Pf growth 96h 0.074µM, Shiga toxin inh inactive, SARS PLP yeast inactive and NS1 inh inactive.
CC(=O)c1c(C)[nH]c(C(=O)OCC(=O)N2CC(=O)Nc3ccccc32)c1C was read as Pf growth 48h inactive, CHX counter inactive, Pf growth 96h inactive, Shiga toxin inh inactive, SARS PLP yeast inactive and NS1 inh inactive.
For COc1ccc(C(c2nnnn2Cc2ccc(F)cc2)N2CCN(c3ccccc3)CC2)cc1 (stereo not drawn) the results were Pf growth 48h 12µM, CHX counter inactive, Pf growth 96h inconclusive, Shiga toxin inh inactive, SARS PLP yeast inactive and NS1 inh inactive.
Screening CC[C@@]1(c2cccc(C)c2)C(=O)N(C(=O)OC)N1C(=O)OC returned Pf growth 48h inactive, CHX counter inactive, Pf growth 96h inactive, Shiga toxin inh inactive, SARS PLP yeast inactive and NS1 inh inactive.
For O=C(OCn1ncc(Br)c(Br)c1=O)c1ccccc1Cl the results were Pf growth 48h inactive, CHX counter inactive, Shiga toxin inh inactive, SARS PLP yeast inactive and NS1 inh inactive.
COc1ccc(C2c3ccc(O)cc3Oc3ncn(Cc4ccccc4)c(=N)c32)cc1OC (stereo not drawn) was read as Pf growth 48h 11.7µM, CHX counter inactive, Pf growth 96h inconclusive, Shiga toxin inh inactive, SARS PLP yeast inactive and NS1 inh inactive.
For O=c1c2ccccc2nnn1CSc1nc2ccccc2[nH]1 the results were Pf growth 48h inactive, CHX counter 42.6, Pf growth 96h inactive, Shiga toxin inh 76.5, SARS PLP yeast inactive and NS1 inh inactive.
For O=[N+]([O-])c1cccc2c([As](=O)(O)O)cccc12 the results were Pf growth 48h 0.738µM, CHX counter inactive, Pf growth 96h 0.465µM, Shiga toxin inh inactive, SARS PLP yeast inactive and NS1 inh inactive.
For CCOc1ccc(N(CC(=O)NCCSCc2ccccc2)S(C)(=O)=O)cc1 the results were Pf growth 48h inactive, CHX counter inactive, Pf growth 96h inactive, Shiga toxin inh inactive, SARS PLP yeast inactive and NS1 inh inactive.
Screening COc1ccc(C(O)c2nc3ccccc3s2)cc1 (stereo not drawn) returned Pf growth 48h inactive, CHX counter inactive, Pf growth 96h inactive, Shiga toxin inh inactive, SARS PLP yeast inactive and NS1 inh inactive.
`Cc1cccc(NC(=O)c2c(C)nn(-c3ccccc3)c2Cl)c1` gave Pf growth 48h inactive, CHX counter 47, Pf growth 96h inactive, Shiga toxin inh 113, SARS PLP yeast inactive and NS1 inh inactive.
Screening O=C(Nc1cc(S(=O)(=O)N2CCCCCC2)ccc1OCC(F)(F)F)c1ccc(=O)[nH]c1 returned Pf growth 48h inactive, Pf growth 96h inconclusive and SARS PLP yeast inactive.
Screening Fc1ccc(Cn2nnnc2C(c2ccc(F)cc2)N2CC=C(c3ccc(F)cc3)CC2)cc1 (stereo not drawn) returned Pf growth 48h inactive, CHX counter inactive, Pf growth 96h 13µM, Shiga toxin inh inactive, SARS PLP yeast inactive and NS1 inh inactive.
CN(C(=O)COC(=O)c1ccc2ccccc2n1)C1CCCCC1 was read as SARS PLP yeast inactive.
Screening CN1CCN(CC(O)(c2ccc(Cl)cc2)c2ccc(Cl)cc2)CC1 returned Pf growth 48h 9.3µM, CHX counter inactive, Pf growth 96h 15µM, Shiga toxin inh inactive and SARS PLP yeast inactive.
Cc1ccc2c(c1)[C@@H]1CN(C)CC[C@@H]1N2S(=O)(=O)c1ccc(F)cc1 was read as Pf growth 48h inactive, CHX counter inactive, Pf growth 96h inconclusive, Shiga toxin inh inactive, SARS PLP yeast inactive and NS1 inh inactive.
Nc1ncccc1OCc1ccc(Br)cc1 was read as Pf growth 48h inactive, CHX counter 71, Pf growth 96h inactive, Shiga toxin inh 77 and SARS PLP yeast inactive.
Screening O=C(Cc1ccccc1)Oc1ccc([N+](=O)[O-])cc1 returned Pf growth 48h inactive, CHX counter inactive, Pf growth 96h inconclusive, Shiga toxin inh inactive, SARS PLP yeast inactive and NS1 inh inactive.
For COc1ccc(Oc2nc(SC)nc3ccccc23)cc1 the results were Pf growth 48h inactive, CHX counter inactive, Pf growth 96h inactive, Shiga toxin inh inactive, SARS PLP yeast inactive and NS1 inh inactive.
`Clc1ccc(-c2nc(-c3cnccn3)no2)cc1` gave Pf growth 48h inactive, CHX counter 30.2, Pf growth 96h inactive, Shiga toxin inh 58.6, SARS PLP yeast inactive and NS1 inh inactive.
`O=c1[nH]nc(SCc2nnc(-c3cccc(Cl)c3)o2)n1C1CCCCC1` gave Pf growth 48h inactive, CHX counter inactive, Pf growth 96h inactive, Shiga toxin inh inactive, SARS PLP yeast inactive and NS1 inh inactive.
Cc1nn(C)c(C(=O)NNC(=S)Nc2ccc(Cl)cc2)c1[N+](=O)[O-] was read as Pf growth 48h inactive, CHX counter inactive, Pf growth 96h inactive, Shiga toxin inh inactive, SARS PLP yeast inactive and NS1 inh inactive.
